From PubChem BioAssay AID1159580 (chemical genetic matrix, 2015)
Values joined by “and” are separate entries in the source; they are usually repeats but may differ in a detail not shown here. Equal values may be shown once. The campaign covered roughly 5,500 compounds. About 2,000 (36%) were called active. Roughly 18% stayed inconclusive and do not appear here. The list shows a part of the results. A number with no mark means an inactive call. Rule as the data show it: active = normalized growth mostly below about 0.91 (no sharp cut-off); inconclusive = no clear call, values can overlap the other calls; inactive = mostly above about 0.92.

Assay: chemical genetic growth profiling, strain panel (AID 1159580);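 also: tested at 20 µM; growth read once vehicle control cultures reached saturation at 30 °C; 1 = growth at the plate median or of vehicle wells; lower values mean less growth of the strain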
Settings: growth OD

COc1ccc2c(c1)c(CC(=O)O)c(C)n2C(=O)c1ccc(Cl)cc1
normalized growth (S. cerevisiae deletion strains, locus YJR075W, strain HOC1, hits give low values): 1 | normalized growth (S. cerevisiae deletion strains, locus YKL009W, strain mrt4, hits give low values): 0.998 | normalized growth (S. cerevisiae deletion strains, locus YKL068W, hits give low values): 0.959 | normalized growth (S. cerevisiae deletion strains, locus YKL085W, strain MDH1 (second series), hits give low values): 0.955 | normalized growth (S. cerevisiae deletion strains, locus YKL085W, strain MDH1, hits give low values): 0.955 | normalized growth (S. cerevisiae deletion strains, locus YKL160W, strain elf1, hits give low values): 0.98 | normalized growth (S. cerevisiae deletion strains, locus YKL190W, strain CNB1, hits give low values): 1.01 | normalized growth (S. cerevisiae deletion strains, locus YKR001C, strain vps1, hits give low values): 0.993 | normalized growth (S. cerevisiae deletion strains, locus YKR026C, strain gcn3, hits give low values): 0.983 | normalized growth (S. cerevisiae deletion strains, locus YKR091W, strain srl3, hits give low values): 0.984 | normalized growth (S. cerevisiae deletion strains, locus YLL001W, strain dnm1, hits give low values): 0.938 | normalized growth (S. cerevisiae deletion strains, locus YLL026W, hits give low values): 0.988 | normalized growth (S. cerevisiae deletion strains, locus YLL041C, strain sdh2, hits give low values): 0.986 | normalized growth (S. cerevisiae deletion strains, locus YLR027C, strain aat2, hits give low values): 0.98 | normalized growth (S. cerevisiae deletion strains, locus YLR039C, strain RIC1, hits give low values): 1.17 | normalized growth (S. cerevisiae deletion strains, locus YLR058C, strain SHM2, hits give low values): 1.02 | normalized growth (S. cerevisiae deletion strains, locus YLR102C, strain apc9, hits give low values): 0.975 | normalized growth (S. cerevisiae deletion strains, locus YLR113W, strain HOG1, hits give low values): 0.874 | normalized growth (S. cerevisiae deletion strains, locus YLR221C, strain rsa3, hits give low values): 0.874 (active) | normalized growth (S. cerevisiae deletion strains, locus YLR258W, strain gsy2, hits give low values): 0.978 | normalized growth (S. cerevisiae deletion strains, locus YLR262C, strain YPT6 (second series), hits give low values): 0.912 | normalized growth (S. cerevisiae deletion strains, locus YLR262C, strain YPT6, hits give low values): 1.03 | normalized growth (S. cerevisiae deletion strains, locus YLR268W, strain sec22, hits give low values): 0.993 | normalized growth (S. cerevisiae deletion strains, locus YLR320W, strain mms22, hits give low values): 0.819 (active) | normalized growth (S. cerevisiae deletion strains, locus YLR330W, strain CHS5, hits give low values): 0.995 | normalized growth (S. cerevisiae deletion strains, locus YLR342W, strain FKS1 (second series), hits give low values): 1.01 | normalized growth (S. cerevisiae deletion strains, locus YLR342W, strain FKS1, hits give low values): 0.971 | normalized growth (S. cerevisiae deletion strains, locus YLR357W, strain rsc2, hits give low values): 0.973 | normalized growth (S. cerevisiae deletion strains, locus YLR370C, strain arc18, hits give low values): 0.943 | normalized growth (S. cerevisiae deletion strains, locus YLR371W, strain rom2, hits give low values): 0.987 | normalized growth (S. cerevisiae deletion strains, locus YLR384C, strain iki3, hits give low values): 0.986 | normalized growth (S. cerevisiae deletion strains, locus YLR418C, strain cdc73, hits give low values): 0.966 | normalized growth (S. cerevisiae deletion strains, locus YML016C, strain PPZ1, hits give low values): 1.01 | normalized growth (S. cerevisiae deletion strains, locus YML032C, strain rad52, hits give low values): 0.999 | normalized growth (S. cerevisiae deletion strains, locus YML120C, strain ndi1, hits give low values): 0.874 (active) | normalized growth (S. cerevisiae deletion strains, locus YML124C, strain tub3, hits give low values): 0.981 | normalized growth (S. cerevisiae deletion strains, locus YMR058W, strain fet3, hits give low values): 0.975 | normalized growth (S. cerevisiae deletion strains, locus YMR078C, strain ctf18, hits give low values): 0.973 | normalized growth (S. cerevisiae deletion strains, locus YMR125W, strain sto1, hits give low values): 0.975 | normalized growth (S. cerevisiae deletion strains, locus YMR129W, hits give low values): 0.987 | normalized growth (S. cerevisiae deletion strains, locus YMR205C, strain PFK2, hits give low values): 0.982 | normalized growth (S. cerevisiae deletion strains, locus YMR223W, strain ubp8, hits give low values): 0.976 | normalized growth (S. cerevisiae deletion strains, locus YMR231W, strain pep5, hits give low values): 0.988 | normalized growth (S. cerevisiae deletion strains, locus YMR263W, strain SAP30, hits give low values): 1 and 1.01 | normalized growth (S. cerevisiae deletion strains, locus YMR307W, strain GAS1, hits give low values): 1.02 and 1 | normalized growth (S. cerevisiae deletion strains, locus YNL067W, strain RPL9B, hits give low values): 1 | normalized growth (S. cerevisiae deletion strains, locus YNL071W, strain lat1, hits give low values): 0.986 | normalized growth (S. cerevisiae deletion strains, locus YNL175C, strain NOP13, hits give low values): 1 | normalized growth (S. cerevisiae deletion strains, locus YNL183C, strain NPR1, hits give low values): 0.931 | normalized growth (S. cerevisiae deletion strains, locus YNL197C, strain WHI3, hits give low values): 1 | normalized growth (S. cerevisiae deletion strains, locus YNL209W, strain ssb2, hits give low values): 0.953 | normalized growth (S. cerevisiae deletion strains, locus YNL224C, strain SQS1, hits give low values): 0.994 | normalized growth (S. cerevisiae deletion strains, locus YNL233W, strain BNI4, hits give low values): 1.01 | normalized growth (S. cerevisiae deletion strains, locus YNL248C, strain rpa49, hits give low values): 0.958 | normalized growth (S. cerevisiae deletion strains, locus YNL250W, strain rad50, hits give low values): 0.947 | normalized growth (S. cerevisiae deletion strains, locus YNL271C, strain bni1, hits give low values): 0.955 | normalized growth (S. cerevisiae deletion strains, locus YNL298W, strain CLA4, hits give low values): 0.944 | normalized growth (S. cerevisiae deletion strains, locus YNL307C, strain MCK1, hits give low values): 0.986 | normalized growth (S. cerevisiae deletion strains, locus YNL322C, strain KRE1 (second series), hits give low values): 0.64 (active) | normalized growth (S. cerevisiae deletion strains, locus YNL322C, strain KRE1, hits give low values): 1 | normalized growth (S. cerevisiae deletion strains, locus YNR049C, strain mso1, hits give low values): 0.984 | normalized growth (S. cerevisiae deletion strains, locus YNR052C, strain pop2, hits give low values): 0.99 | normalized growth (S. cerevisiae deletion strains, locus YOL012C, strain htz1): 2.03 | normalized growth (S. cerevisiae deletion strains, locus YOL147C, strain pex11, hits give low values): 0.981 | normalized growth (S. cerevisiae deletion strains, locus YOR001W, strain rrp6, hits give low values): 0.926 | normalized growth (S. cerevisiae deletion strains, locus YOR061W, strain CKA2, hits give low values): 1.01 | normalized growth (S. cerevisiae deletion strains, locus YOR069W, strain VPS5, hits give low values): 0.996 | normalized growth (S. cerevisiae deletion strains, locus YOR070C, strain gyp1, hits give low values): 0.977 | normalized growth (S. cerevisiae deletion strains, locus YOR080W, strain dia2, hits give low values): 0.989 | normalized growth (S. cerevisiae deletion strains, locus YOR083W, strain WHI5 (second series), hits give low values): 1.01 | normalized growth (S. cerevisiae deletion strains, locus YOR083W, strain WHI5, hits give low values): 0.942 | normalized growth (S. cerevisiae deletion strains, locus YOR106W, strain vam3, hits give low values): 0.929 | normalized growth (S. cerevisiae deletion strains, locus YOR136W, strain idh2, hits give low values): 1 | normalized growth (S. cerevisiae deletion strains, locus YOR144C, strain elg1, hits give low values): 0.992 | normalized growth (S. cerevisiae deletion strains, locus YOR184W, strain ser1, hits give low values): 0.988 | normalized growth (S. cerevisiae deletion strains, locus YOR231W, strain MKK1, hits give low values): 0.953 | normalized growth (S. cerevisiae deletion strains, locus YOR265W, strain rbl2, hits give low values): 0.96 | normalized growth (S. cerevisiae deletion strains, locus YOR270C, strain vph1, hits give low values): 0.957 | normalized growth (S. cerevisiae deletion strains, locus YOR290C, strain snf2, hits give low values): 0.895 | normalized growth (S. cerevisiae deletion strains, locus YOR316C, strain cot1, hits give low values): 0.985 | normalized growth (S. cerevisiae deletion strains, locus YPL051W, strain arl3, hits give low values): 0.969 | normalized growth (S. cerevisiae deletion strains, locus YPL078C, strain atp4, hits give low values): 0.975 | normalized growth (S. cerevisiae deletion strains, locus YPL106C, strain sse1, hits give low values): 1.02 | normalized growth (S. cerevisiae deletion strains, locus YPL240C, strain hsp82, hits give low values): 0.978 | normalized growth (S. cerevisiae deletion strains, locus YPL241C, strain CIN2, hits give low values): 0.996 | normalized growth (S. cerevisiae deletion strains, locus YPL256C, strain CLN2, hits give low values): 0.871 | normalized growth (S. cerevisiae deletion strains, locus YPR119W, strain clb2, hits give low values): 0.98 | normalized growth (S. cerevisiae deletion strains, locus YPR141C, strain kar3, hits give low values): 0.96 | normalized growth (S. cerevisiae deletion strains, locus YPR163C, strain tif3, hits give low values): 0.981 | normalized growth (S. cerevisiae deletion strains, locus YPR167C, strain met16, hits give low values): 0.977 | normalized growth (S. cerevisiae deletion strains, strain wtn01, hits give low values): 0.985 | normalized growth (S. cerevisiae strains, strain wild type, hits give low values): 1
